# According to PubChem BioAssay (NCATS):
# Inconclusive results are not listed. Entries that show only a call come without a potency. Activity calls are given as the source filed them. Calls come from the whole dose curve; as a rule, active = well fitted curve in the direction sought with a large enough effect; inconclusive = small, poorly fitted or top-dose-only effect, or another doubt; inactive = no such curve, though single readings can be large; an effect the other way counts as inactive or inconclusive. Positions of bridges follow the written chain, without caps; N, C: chain ends. Non-standard residues stand in square brackets, D forms with d. Residues, ends and D or L forms follow the SMILES beside them. *: point of attachment. X1 = CCC(C)C(N)C1=NC(C(=O)*)CS1; dOrn = NCCC[C@@H](N)C(=O)O
# Tested on: not listed separately
# Assay: qHTS for Inhibitors of the Aldehyde Dehydrogenase Family (ALDH1A2, ALDH1A3, ALDH2, ALDH3A1) (AID 2061307); note: nearly all actives have a fitted effect of over 50% in size; for potency: test system not described further here; potency is the fitted concentration of half-maximal effect
# Conditions: ALDH inhibition qHTS; series mostly up to 50.3 µM
row,SMILES,Potency
1,Cn1cnc(-c2nccc3c(=O)[nH]c(OCCCC(F)(F)F)nc23)c1,inactive
2,N[C@@H](CCNCc1ccc(Cl)cc1)C(=O)N1CCCCC1,inactive
3,CN(C)c1ccc(C2O[C@@H](c3ccccc3)C[C@H](c3ccccc3)O2)cc1 (some centres not stated),3.57 µM (active)
4,COc1cc(/C=C/C(=O)OCC2OC(OC3(CO)OC(CO)C(O)C3O)C(O)C(O)C2O)ccc1O (configuration not stated),inactive
5,CCCN1CCC=C(c2cc(-c3ccc(C)cc3)no2)C1,inactive
6,CCCCNC(=O)[C@@H]1Cc2ccccc2N1C(=O)[C@@H](N)CC,inactive
7,COc1cc(Nc2ncc(F)c(Nc3ccc4c(n3)NC(=O)C(C)(C)O4)n2)cc(OC)c1OC,inactive
8,CC[C@H](CO)Nc1nc(NCc2ccc(-c3ccccn3)cc2)c2ncn(C(C)C)c2n1,inactive
9,O=C(CN1C2=NCCN2c2ccccc21)c1ccc(-c2ccccc2)cc1,3.57 µM (active)
10,CN(C)c1ccc2c(c1)OC(N)=C(C#N)C2c1cccc(C(F)(F)F)c1 (configuration not stated),inactive
11,CC(C)C[C@H](NC(=O)[C@@H](NC(=O)c1cccc(-c2ccccc2)n1)[C@@H](C)O)B(O)O,inactive
12,O=C1CC(c2ccc([N+](=O)[O-])cc2)=NN1c1ccccc1,inactive
13,CCCN(CCN1CCN(c2ccccc2OC)CC1)C1CCc2ncsc2C1 (configuration not stated),inactive
14,COc1ccnc(CCc2nc3ncccc3[nH]2)c1,inactive
15,CN(C)C(=O)Nc1cccc(-c2ccc(N(C)C)cc2)c1,inactive
16,COc1ccc(-c2cc3onc(-c4ccncc4)c3c(=O)n2C)cc1,inactive

# Molecular target: Aldehyde dehydrogenase, mitochondrial (Homo sapiens) (UniProt P05091)
# Assay: qHTS for Inhibitors of the Aldehyde Dehydrogenase Family (ALDH2) Primary screen (AID 2061308); note: nearly all actives have a fitted effect of over 55% in size
# Conditions: ALDH2 enzyme inhibition qHTS, 1536-well; series mostly up to 56 µM
row,SMILES,Potency
1,COc1cccc2cc(-c3nc(C4CCC(C(=O)O)CC4)n4ncnc(N)c34)[nH]c12 (configuration not stated),inactive
2,CC(=O)NC(C)c1cnc(-c2cnc(Oc3ccc(OC(C)C)cc3)s2)s1 (configuration not stated),inactive
3,COc1ccc2c(c1O)OC[C@H]1c3ccc(O)cc3O[C@@H]21,inactive
4,CC1(C)CC(=O)c2c(C(F)(F)F)nn(-c3ccc(C(N)=O)c(NC4CCC(OC(=O)CN)CC4)c3)c2C1 (configuration not stated),inactive
5,COC(=O)N1CCN(Cc2cccc(NC(=O)Nc3ccc(C)nc3)c2F)CC1,inactive
6,CC(C)(C)Nc1nc(Nc2ccc(C(N)=O)cc2)cc(N)c1C#N,inactive
7,COC(=O)c1ccc(O[C@@H]2O[C@H](CO)[C@@H](O)[C@H](O)[C@H]2O)c(OC)c1,inactive
8,CCC(C)C(N)C1=NC(C(=O)N[C@@H](CC(C)C)C(=O)N[C@H](CCC(=O)O)C(=O)N[C@H](C(=O)N[C@H]2CCCCNC(=O)[C@H](CC(N)=O)NC(=O)[C@@H](CC(=O)O)NC(=O)[C@H](Cc3cnc[nH]3)NC(=O)[C@@H](Cc3ccccc3)NC(=O)[C@H]([C@@H](C)CC)NC(=O)[C@@H](CCCN)NC2=O)[C@@H](C)CC)CS1 (some centres not stated) (X1-L[dE]IK[dOrn]I[dF]H[dD]N; lactam 4-C),inactive
9,Cc1ncc(-c2ccnc(Nc3ccc(S(C)(=O)=O)cc3)n2)n1C(C)C,inactive
10,O=C(Nc1ccccc1)N1CCN(Cc2ccc3ccccc3n2)CC1,inactive
11,O=C(CCCCCCC(=O)Nc1ccccc1)NO,inactive
12,COc1cc(C(O)C2COC(c3ccc(OC4OC(CO)C(O)C(O)C4O)c(OC)c3)C2CO)ccc1O (configuration not stated),inactive
13,COc1cc(/C=C/C(=O)OCC2OC(OC3(CO)OC(CO)C(O)C3O)C(O)C(O)C2O)ccc1O (configuration not stated),inactive
14,Nc1ccccc1NC(=O)c1ccc(CNC(=O)OCc2cccnc2)cc1,inactive
15,COc1cc(Nc2ncc(F)c(Nc3ccc4c(n3)NC(=O)C(C)(C)O4)n2)cc(OC)c1OC,inactive
16,Cc1ccccc1C#Cc1ccc(CCC(=O)O)cc1,inactive
17,CN(C)C(=O)Nc1cccc(-c2ccc(N(C)C)cc2)c1,inactive

# Molecular target: Retinaldehyde dehydrogenase 3 (Homo sapiens) (UniProt P47895)
# Assay: qHTS for Inhibitors of the Aldehyde Dehydrogenase Family (ALDH1A3) Confirmatory screens (AID 2061311); note: nearly all actives have a fitted effect of over 60% in size; note: potency is the fitted concentration of half-maximal effect
# Conditions: ALDH inhibition qHTS; series mostly up to 46 µM
row,SMILES,Potency
1,Cc1cc2ncc(C(=O)NCC(C)(C)NCC(=O)N3CCC[C@H]3C#N)cn2n1,inactive
2,CC(=O)NC(C)c1cnc(-c2cnc(Oc3ccc(OC(C)C)cc3)s2)s1 (configuration not stated),inactive
3,COc1ccc2c(c1O)OC[C@H]1c3ccc(O)cc3O[C@@H]21,22.5 µM (active)
4,COCCN(C(=O)c1cc(OC)c(OC)c(OC)c1)c1nc(-c2ccccc2)cs1,inactive
5,COC(=O)N1CCN(Cc2cccc(NC(=O)Nc3ccc(C)nc3)c2F)CC1,inactive
6,CC(C)(C)Nc1nc(Nc2ccc(C(N)=O)cc2)cc(N)c1C#N,15.8 µM (active)
7,COC(=O)c1ccc(O[C@@H]2O[C@H](CO)[C@@H](O)[C@H](O)[C@H]2O)c(OC)c1,17.5 µM (active)
8,Cc1nnc(-c2sc(NC(=O)[C@H](C(C)C)n3c(=O)[nH]c4ccccc4c3=O)nc2C)o1,inactive
9,O=C(O)c1cnn(-c2nc3cc(OC(F)(F)F)c(Cl)cc3[nH]2)c1,3.18 µM (active)
10,CCC(C)C(N)C1=NC(C(=O)N[C@@H](CC(C)C)C(=O)N[C@H](CCC(=O)O)C(=O)N[C@H](C(=O)N[C@H]2CCCCNC(=O)[C@H](CC(N)=O)NC(=O)[C@@H](CC(=O)O)NC(=O)[C@H](Cc3cnc[nH]3)NC(=O)[C@@H](Cc3ccccc3)NC(=O)[C@H]([C@@H](C)CC)NC(=O)[C@@H](CCCN)NC2=O)[C@@H](C)CC)CS1 (some centres not stated) (X1-L[dE]IK[dOrn]I[dF]H[dD]N; lactam 4-C),inactive
11,CCOC(=O)c1cccc(CNc2ccc(N(C)C(=O)Nc3ccccc3)cc2)c1,inactive
12,COc1ccc(CCO[C@@H]2CCCC[C@H]2N2CC[C@@H](O)C2)cc1OC,inactive
13,C[C@@H]1CN(Cc2ncccn2)C[C@H]1c1nc2c(cnn2C2CCOCC2)c(=O)[nH]1,inactive
14,O=C(Nc1ccccc1)N1CCN(Cc2ccc3ccccc3n2)CC1,inactive
15,O=C(CCCCCCC(=O)Nc1ccccc1)NO,inactive
16,CN(C)c1ccc(C2O[C@@H](c3ccccc3)C[C@H](c3ccccc3)O2)cc1 (some centres not stated),3.55 µM (active)
17,CCCCNC(=O)[C@@H]1Cc2ccccc2N1C(=O)[C@@H](N)CC,inactive
18,Nc1ccccc1NC(=O)c1ccc(CNC(=O)OCc2cccnc2)cc1,inactive
19,O=C(CN1C2=NCCN2c2ccccc21)c1ccc(-c2ccccc2)cc1,31.6 µM (active)
20,Cc1ccccc1C#Cc1ccc(CCC(=O)O)cc1,10.1 µM (active)
21,CC(C)C[C@H](NC(=O)[C@@H](NC(=O)c1cccc(-c2ccccc2)n1)[C@@H](C)O)B(O)O,inactive
22,O=C1CC(c2ccc([N+](=O)[O-])cc2)=NN1c1ccccc1,11.3 µM (active)
23,CCCN(CCN1CCN(c2ccccc2OC)CC1)C1CCc2ncsc2C1 (configuration not stated),inactive
24,COc1ccnc(CCc2nc3ncccc3[nH]2)c1,inactive
